Records with an inconclusive call do not appear. Calls of active or inactive are those of the source. Unless noted, the limit is not given here; nearly all actives have AC50 up to about 26 µM.
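Also: cells exposed to compound for 48 hours before readout.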

The nature of one assay: SU-DIPG-VI glioma cell viability, MIPE4.0 library, CellTiter-Glo luminescence, qHTS (AID 1347066; cut-off not given, nearly all actives have AC50 up to about 30 µM). The conditions noted are these: CellTiter-Glo ATP luminescence.
Consider `N[C@@H]1CONC1=O`, for which the compound was classed as inactive.

Regarding `CCCc1cc(=O)[nH]c(=S)[nH]1`, the result was inactive.

Regarding `O=C(O)c1cccnc1`, the compound was classed as inactive.

For the compound `CC(C[N+](C)(C)C)OC(N)=O` (configuration not stated), the outcome was inactive.

Turning to `NNC(=O)c1ccncc1`, the result was inactive.

The nature of another assay: JHH-DIPG-1 glioma cell viability, MIPE5.0 library, CellTiter-Glo luminescence, qHTS (AID 1347067). The conditions noted are these: JHH-DIPG-1 glioma viability, CellTiter-Glo ATP luminescence.
Regarding `CC12CC3CC(C)(C1)CC(N)(C3)C2`, the compound was classed as inactive.

Regarding `CC(=O)OCC(CCn1cnc2cnc(N)nc21)COC(C)=O`, the outcome was inactive.

For `Oc1c(Cl)cc(Cl)c2cccnc12`, the AC50 is 2950 nM (active).

As to `OC(Cn1cncn1)(Cn1cncn1)c1ccc(F)cc1F`, the compound was called inactive.

As for `NCCc1ccc(O)c(O)c1`, the call was inactive.

Regarding `COc1c(N2CCNC(C)C2)c(F)cc2c(=O)c(C(=O)O)cn(C3CC3)c12` (configuration not stated), the compound was called inactive.

Consider `CC1COc2c(N3CCN(C)CC3)c(F)cc3c(=O)c(C(=O)O)cn1c23` (configuration not stated), for which the compound was classed as inactive.

In the case of `O=C(C1CCCCC1)N1CC(=O)N2CCc3ccccc3C2C1` (configuration not stated), the compound was classed as inactive.

For `CCc1cc(C(N)=S)ccn1`, the result was inactive.

For `CC1=C(/C=C/C(C)=C/C=C/C(C)=C/C(=O)O)C(C)(C)CCC1`, the outcome was inactive.

For the compound `CCCCNc1cc(C(=O)O)cc(S(N)(=O)=O)c1Oc1ccccc1`, the compound was called inactive.

Consider `O=c1[nH]cnc2[nH]ncc12`, for which the compound was called inactive.

As to `O=C(O)c1cc(=O)c2c(OCC(O)COc3cccc4oc(C(=O)O)cc(=O)c34)cccc2o1`, the outcome was inactive.

With `CC(C)C(=O)Nc1ccc([N+](=O)[O-])c(C(F)(F)F)c1`, the compound was classed as inactive.

Consider `CC(COc1ccccc1)N(CCCl)Cc1ccccc1` (configuration not stated), for which the compound was called inactive.

Regarding `CCCc1nc2c(C)cc(-c3nc4ccccc4n3C)cc2n1Cc1ccc(-c2ccccc2C(=O)O)cc1`, the outcome was inactive.

As for `CC(=O)CC(c1ccccc1)c1c(O)c2ccccc2oc1=O` (configuration not stated), the outcome was inactive.

These data come from PubChem BioAssay.
